Data on eight compounds can be found in PubChem BioAssay (NCI).

Molecules are shown by their SMILES. The panel holds about 83,000 compounds, 20% with a hit somewhere; the sample as a whole holds those more often.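 A percent growth of 40 corresponds to 60% growth inhibition; 0 means no net growth; -100 means all cells died. Active threshold: below 10.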 Values without a mark were called inactive. The source made the active and inactive calls.

Test systems include NCI-H23 lung; NCI-H226 lung; NCI-H322M lung; HOP-62 NSCLC; NCI-H460 lung; HOP-92 NSCLC; NCI-H522 lung; A549/ATCC NSCLC; 786-0 renal; DU-145 prostate; K-562 leukemia; MALME-3M melanoma; MDA-MB-231 breast; RXF 393 renal; SF-268 CNS; SF-295 CNS; SF-539 CNS; UACC-257 melanoma; M14 melanoma; COLO 205 colon.
What all share (test): NCI-60 one-dose screen, 48 h (100 = growth as untreated, 0 = no growth, -100 = all killed)
Common to all, as to settings: 10 µM unless noted

For `CC(=O)CC(c1cccs1)c1c(-c2ccccc2)[nH]c2ccccc12` (stereo unspecified), the growth with NCI-H23 lung was 66%; with NCI-H226 lung, 84.3%; in the assay with NCI-H322M lung, 91.4%; with HOP-62 NSCLC it was 89.5%; in the assay on NCI-H460 lung it was 98.4%; in the assay with HOP-92 NSCLC it was 72.6%. In addition, the growth in the assay with NCI-H522 lung was 80.6%; in the assay with A549/ATCC NSCLC it was 91.3%; in the assay with 786-0 renal, 98.9%; in the assay on DU-145 prostate it was 103%; in the assay on K-562 leukemia, 77.2%; in the assay on MALME-3M melanoma, 104%. Also, the growth in the assay with MDA-MB-231 breast is 86.9%; in the assay on RXF 393 renal it was 99.9%; in the assay with SF-268 CNS it was 85.6%; in the assay on SF-295 CNS, 80.4%; with SF-539 CNS, 98.9%; in the assay with UACC-257 melanoma it was 103%. Also, the growth in the assay with M14 melanoma is 94.5%.
As for `NS(=O)(=O)c1ccc(N=Nc2ccc(-c3nn4cc(-c5ccccc5)nc4s3)cc2)cc1`, the growth in the assay on NCI-H23 lung is 97.1%; in the assay on NCI-H226 lung, 99.9%; in the assay with NCI-H322M lung, 103%; in the assay on HOP-62 NSCLC, 83%; in the assay with NCI-H460 lung it was 113%; with HOP-92 NSCLC, 105%. For the same compound, the growth with A549/ATCC NSCLC is 96.9%; in the assay on 786-0 renal, 94.6%; in the assay with COLO 205 colon, 100%; in the assay on DU-145 prostate it was 108%; with K-562 leukemia it was 93.5%; with MALME-3M melanoma, 105%. Moreover, the growth in the assay on MDA-MB-231 breast is 107%; in the assay with RXF 393 renal it was 111%; in the assay on SF-268 CNS it was 101%; in the assay with SF-295 CNS, 96.5%; with SF-539 CNS, 97.6%; in the assay on UACC-257 melanoma it was 99.8%. Further, the growth in the assay on M14 melanoma was 96.6%.
In the case of `COc1cc(C2CC(c3ccc(SC)cc3)=NN2C(C)=O)cc(OC)c1OC` (stereo unspecified), the growth with NCI-H23 lung was 70.5%; in the assay with NCI-H226 lung it was 85.3%; in the assay on NCI-H322M lung, 91%; in the assay on HOP-62 NSCLC, 80.1%; with NCI-H460 lung, 48.6%; in the assay with HOP-92 NSCLC, 83.7%. Further, the growth was 58% in the assay with A549/ATCC NSCLC; 84.6% in the assay on 786-0 renal; 64.6% in the assay on COLO 205 colon; 91% with DU-145 prostate; 31.1% with K-562 leukemia; 59.6% in the assay on MALME-3M melanoma. Moreover, the growth with MDA-MB-231 breast was 85.3%; with RXF 393 renal, 77.7%; in the assay with SF-268 CNS it was 77.2%; with SF-295 CNS, 44.1%; in the assay on SF-539 CNS, 78.1%; with UACC-257 melanoma, 79.4%. Further, in the assay with M14 melanoma, the growth was 44.3%.
With `c1ccc2c(c1)Nc1ccncc1S2`, the growth in the assay with NCI-H23 lung is 99.5%; in the assay on NCI-H226 lung, 84%; in the assay with NCI-H322M lung, 114%; with HOP-62 NSCLC, 98.2%; with NCI-H460 lung, 100%; with HOP-92 NSCLC, 97.9%. Moreover, the growth in the assay on A549/ATCC NSCLC is 100%; in the assay with 786-0 renal, 109%; with COLO 205 colon, 130%; in the assay with DU-145 prostate, 118%; in the assay on K-562 leukemia it was 112%; in the assay on MALME-3M melanoma it was 111%. For the same compound, the growth was 87.8% in the assay with MDA-MB-231 breast; 4.28% (active) with RXF 393 renal; 99.3% in the assay on SF-268 CNS; 101% in the assay on SF-295 CNS; 84.4% in the assay with SF-539 CNS; 108% in the assay with UACC-257 melanoma. Moreover, the growth in the assay on M14 melanoma was 95.1%.
On to `Cc1nc2ccccc2n1-c1ncnc2c1CC(C)c1ccccc1N2C` (stereo unspecified), for which the growth is 85.6% in the assay on NCI-H23 lung; 89.7% with NCI-H226 lung; 97.8% with NCI-H322M lung; 68.4% with HOP-62 NSCLC; 102% in the assay on NCI-H460 lung; 51.4% in the assay on HOP-92 NSCLC. Besides, the growth with NCI-H522 lung is 72.5%; in the assay with A549/ATCC NSCLC it was 70.8%; in the assay on 786-0 renal it was 92%; with DU-145 prostate, 96.2%; with K-562 leukemia it was 31.2%; in the assay with MALME-3M melanoma, 105%. Further, the growth with RXF 393 renal is 102%; in the assay with SF-268 CNS, 94.2%; in the assay on SF-295 CNS it was 77.9%; with SF-539 CNS it was 93.9%; in the assay on UACC-257 melanoma it was 91.5%; in the assay on M14 melanoma it was 71.3%.
Consider `O=C(Nc1ccc(I)cc1F)c1cc(I)ccc1O`, for which the growth in the assay with NCI-H23 lung is -13.4% (active); with NCI-H226 lung, -4.51% (active); with NCI-H322M lung, -3.09% (active); with HOP-62 NSCLC it was 16.8%; with NCI-H460 lung it was 2.89% (active); in the assay on HOP-92 NSCLC it was -20.5% (active). For the same compound, the growth is 10.9% in the assay on A549/ATCC NSCLC; 2.12% (active) in the assay with 786-0 renal; 91.1% in the assay on COLO 205 colon; 21.2% in the assay with DU-145 prostate; 7.64% (active) in the assay on K-562 leukemia; -26.9% (active) in the assay on MALME-3M melanoma. Also, the growth in the assay with MDA-MB-231 breast was -34.7% (active); with RXF 393 renal, -9.34% (active); in the assay on SF-268 CNS it was 13.6%; with SF-295 CNS, -34% (active); in the assay with SF-539 CNS it was 9.88% (active); in the assay on UACC-257 melanoma it was -17% (active). Besides, the growth with M14 melanoma was 5.74% (active).
Take `Oc1ccc(-c2nc3ccc4[nH]ncc4c3c3c2CCCC3)c2cccnc12`: the growth with NCI-H23 lung is -7.85% (active); in the assay with NCI-H226 lung it was -2.05% (active); in the assay with NCI-H322M lung, 11.3%; in the assay on HOP-62 NSCLC, 5.46% (active); with NCI-H460 lung it was -21.7% (active); with HOP-92 NSCLC, -16.7% (active). Further, the growth was -34% (active) in the assay on A549/ATCC NSCLC; 2.06% (active) with 786-0 renal; -11.6% (active) in the assay with COLO 205 colon; 11.6% in the assay on DU-145 prostate; 7.23% (active) in the assay on K-562 leukemia; -3.69% (active) with MALME-3M melanoma. Also, the growth in the assay with MDA-MB-231 breast was 18.8%; in the assay on RXF 393 renal, -9.52% (active); in the assay on SF-268 CNS it was 0.245% (active); in the assay on SF-295 CNS, -4.23% (active); in the assay with SF-539 CNS it was -1.03% (active); in the assay on UACC-257 melanoma it was -20.4% (active). The growth in the assay on M14 melanoma is 3.35% (active).
Consider `CCCCn1c(=O)c(-c2cc(-c3ccc(Cl)cc3)nc(-c3ccc(Cl)cc3)c2)cc2cc(Cl)ccc21`, for which the growth with NCI-H23 lung was 105%; in the assay with NCI-H226 lung, 104%; in the assay on NCI-H322M lung it was 96%; in the assay with HOP-62 NSCLC it was 104%; in the assay on NCI-H460 lung it was 108%; with HOP-92 NSCLC, 94.2%. For the same compound, the growth was 101% with A549/ATCC NSCLC; 106% in the assay on 786-0 renal; 109% with COLO 205 colon; 112% in the assay on DU-145 prostate; 102% in the assay with K-562 leukemia; 104% in the assay on MALME-3M melanoma. Moreover, the growth was 84.6% with MDA-MB-231 breast; 118% in the assay with RXF 393 renal; 98.4% in the assay on SF-268 CNS; 103% in the assay with SF-295 CNS; 103% in the assay with SF-539 CNS; 96.1% in the assay on UACC-257 melanoma. For the same compound, the growth in the assay with M14 melanoma was 101%.
